The text below walks through data of PubChem BioAssay (NCATS).

SMILES strings stand for the structures. Where “and” joins values, the source holds several entries; their conditions need not be identical. Equal entries are not always repeated. A number with no mark means an inactive call. Records with an inconclusive call do not appear. Calls of active or inactive are those of the source. Unless noted, the call rests on the fitted dose curve; in most records, active means well fitted curve in the direction sought with a large enough effect; inconclusive means small, poorly fitted or top-dose-only effect, or another doubt; inactive means no such curve, though single readings can be large; an effect the other way counts as inactive or inconclusive.

One assay has as its system JEG-3. Put plainly: Primary qHTS to identify gynecologic anti-cancer compounds using libraries of approved drugs and bioactive compounds (AID 1345084). Further: nearly all actives have a fitted effect of over 55% in size. Further: potency means the concentration at half of the fitted maximal effect. On activity change, negative = cytotoxicity: on the % scale 0 is the no-effect control and ±100 the full control effect. The following applies: Gynecologic cancer cell panel viability, ATPlite luminescence, 48 h; series mostly up to 57.5 µM. A digest of the protocol:
(§1)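 Cytotoxicity screen measuring ATP content by luciferase luminescence. Each compound is applied at five concentrations for 48 h at 37 C with 5% CO2.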

The next assay relates to OV90. The assay is described as above. The following applies: Gynecologic cancer cell panel viability, ATPlite luminescence, 48 h; series mostly up to 57.5 µM. A digest of the protocol:
as §1
A general note: In ATP-based viability assays light output follows the ATP content of the culture.

The subject of the next assay is PA-1. Described as above. The following applies: Gynecologic cancer cell panel viability, ATPlite luminescence, 48 h; series mostly up to 57.5 µM. A digest of the protocol: as §1
The test system of a further assay is SKOV3. The description is as above. The following applies: Gynecologic cancer cell panel viability, ATPlite luminescence, 48 h; series mostly up to 57.5 µM. A digest of the protocol:
as §1

The next assay has as its system Tov-21-G. The assay is described as above. The following applies: Gynecologic cancer cell panel viability, ATPlite luminescence, 48 h; series mostly up to 57.5 µM. A digest of the protocol:
as §1

Another assay relates to Tov112D. Described as above. The following applies: Gynecologic cancer cell panel viability, ATPlite luminescence, 48 h; series mostly up to 57.5 µM. A digest of the protocol: as §1
A short description of assay [1]: Drug repurposing screens with cells derived from glioblastoma tumor samples (AID 1345199). Further: nearly all actives have a fitted effect of over 40% in size. Further: potency means the concentration at half of the fitted maximal effect. On activity, negative = cell killing: on the % scale 0 is the no-effect control and ±100 the full control effect. The following applies: GBM patient neurospheres viability, ATP luminescence, 48 h. A digest of the protocol:
(§2)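 Primary testing used CD133+ neurospheres from four GBM patients, seven concentrations, 48 h exposure and ATP-based viability; confirmation added three slower-growing patient lines.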

The next assay relates to astro. Described as above. The following applies: viability, ATP luminescence, 48 h; series mostly up to 45.9 µM. A digest of the protocol: as §2
Assay [2] deals with Nuclear receptor subfamily 1 group I member 2 (Rattus norvegicus) (UniProt Q9R1A7). Put plainly: qHTS assay for small molecule activators of the rat pregnane X receptor (rPXR) signaling pathway (AID 651751; call rule not given here; further: 0% is about no effect). The following applies: rPXR reporter cells, luciferase (One-Glo), 24 h. A general note: qHTS replaces the single test concentration by a dilution series.
Sequence of Nuclear receptor subfamily 1 group I member 2 (Rattus norvegicus) (Q9R1A7 whole entry, looked up): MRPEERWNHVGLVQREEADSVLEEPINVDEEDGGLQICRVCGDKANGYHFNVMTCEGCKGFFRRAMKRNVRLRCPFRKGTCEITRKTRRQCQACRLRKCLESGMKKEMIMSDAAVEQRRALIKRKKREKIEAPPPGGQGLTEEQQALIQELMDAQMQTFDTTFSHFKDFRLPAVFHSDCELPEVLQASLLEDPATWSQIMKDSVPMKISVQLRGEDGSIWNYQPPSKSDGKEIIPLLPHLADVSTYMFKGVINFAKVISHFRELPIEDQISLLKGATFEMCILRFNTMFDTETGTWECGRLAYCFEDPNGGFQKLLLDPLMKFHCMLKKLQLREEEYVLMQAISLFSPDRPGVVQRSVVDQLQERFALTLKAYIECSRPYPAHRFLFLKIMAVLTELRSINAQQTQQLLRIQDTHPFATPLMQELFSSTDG
Assay [3] in a line: qHTS assay for small molecule activators of the human pregnane X receptor (PXR) signaling pathway (AID 720659; call rule not given here; further: 0% is about no effect).
A short description of assay [4]: qHTS assay to identify inhibitors of the type 1 interferon - major histocompatibility complex class I in skeletal muscle: Counter screen cell viability and HiBit confirmation (AID 1347412). Further: nearly all actives have a fitted effect of over 60% in size. Further: potency means the concentration at half of the fitted maximal effect. The following applies: iHSKM muscle cells + IFN-b, HiBiT or CellTiter-Glo, 24 h; Potency: HiBiT unless noted; Viability, at 45.9 µM (top of the series). A digest of the protocol:
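HLA-B*08:01–HiBiT knock-in immortalized human myoblasts (C25cl48) stimulated with 4.0 ng/ml human IFN-beta and dosed with compound in a 12-point 1:3 titration (top final 46 uM). After 24 hrs at 37 C, HiBiT lytic luminescence or CellTiter Glo ATP read out.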

The mark [5] stands for this setting: at 45.9 µM (top of the series), tumour line B.
The mark [6] stands for this setting: at 45.9 µM (top of the series), tumour line D.
[7] abbreviates: at 46.1 µM (top of the series), tumour line C.
The mark [8] stands for this setting: at 20 µM (top of the series), tumour line C.
The mark [9] stands for this setting: at 21.2 µM (top of the series), tumour line B.
The mark [10] stands for this setting: at 21.2 µM (top of the series), tumour line D.

`CCN(CC)CCNC(=O)COc1ccc(Cl)cc1`: the Potency result with JEG-3, in the assay on OV90, in the assay with PA-1, in the assay with SKOV3, in the assay with Tov-21-G and in the assay on Tov112D was “inactive” in each case. The Potency entry in the assay with astro is “inactive”. The activity, negative = cell killing in assay [1] (setting [5]) is 1.81%; in assay [1] (setting [6]), -18.1%.
As to `C=C(CC)C(=O)c1ccc(OCC(=O)O)c(Cl)c1Cl`, the Potency entry in the assay on JEG-3, in the assay on OV90, in the assay on PA-1 and with SKOV3 was “inactive” throughout. In addition, the activity, negative = cell killing in assay [1] (setting [7]) was 1.71%. The max response in assay [2] is -15%. In addition, in assay [3], the molecule was called inactive.
On to `CCC(=O)c1c(O)cc(O)cc1O`, for which the Potency entry in the assay on JEG-3, in the assay on OV90, in the assay with PA-1, in the assay with SKOV3, with Tov-21-G and in the assay with Tov112D was “inactive” throughout. In the assay with astro, the Potency result was “inactive”. Moreover, the activity, negative = cell killing in assay [1] (setting [5]) was -0.713%; in assay [1] (setting [6]), -16.2%; in assay [1] (setting [7]), -2.44%.
For `Oc1c(Cl)cc(Cl)cc1Sc1cc(Cl)cc(Cl)c1O`, the Potency result with JEG-3, with OV90, in the assay on PA-1, in the assay with SKOV3, with Tov-21-G and in the assay on Tov112D was “inactive” in each case. Also, in the assay with astro, the Potency was 10 µM (active). For the same molecule, in assay [3], the call was inactive.
As to `O=C(OCC(O)CO)c1ccccc1Nc1ccnc2cc(Cl)ccc12` (stereo unspecified), the Potency entry in the assay with JEG-3, with OV90, in the assay on PA-1, in the assay with SKOV3, with Tov-21-G and in the assay with Tov112D was “inactive” throughout. Besides, the Potency result with astro was “inactive”. Also, the values for the activity, negative = cell killing in assay [1] (setting [8]) and in assay [1] (setting [9]) were 1.49% and -17%, respectively.
As to `CC(=O)OCC(=O)[C@@]1(OC(C)=O)[C@@H](C)C[C@H]2[C@@H]3C[C@H](F)C4=CC(=O)C=C[C@]4(C)[C@@]3(F)[C@@H](O)C[C@@]21C`, the Potency entry in the assay on JEG-3, in the assay on OV90, in the assay on PA-1, in the assay with SKOV3, with Tov-21-G and with Tov112D was “inactive” in each case. For the same molecule, the Potency entry (in the assay with astro; in assay [4]) was “inactive” in each case. Also, the values for the activity, negative = cell killing in [1] (setting [5]), in assay [1] (setting [6]) and in assay [1] (setting [7]) were -11.4%, 4.06% and -10.3%, respectively.
For `CC1=C(C(=O)O)N2C(=O)[C@@H](NC(=O)[C@H](N)c3ccc(O)cc3)[C@H]2SC1`, the Potency result in the assay on JEG-3, in the assay on OV90, with PA-1, with SKOV3, with Tov-21-G and in the assay on Tov112D was “inactive” throughout. In addition, in the assay on astro, the Potency result was “inactive”. The activity, negative = cell killing was -0.623% in assay [1] (setting [8]), -10.2% in [1] (setting [9]) and -21.8% in [1] (setting [10]).
Take `Cc1ccc(O)c2ncccc12`: the Potency result in the assay on JEG-3, in the assay on OV90, in the assay on PA-1, in the assay with SKOV3, in the assay on Tov-21-G and with Tov112D was “inactive” each time. For the same molecule, the Potency result in the assay on astro was “inactive”.
With `O=c1[nH]c(=O)n([C@H]2CCCO2)cc1F`, the Potency result in the assay with JEG-3, with OV90, with PA-1, in the assay on Tov-21-G and in the assay with Tov112D was “inactive” each time.
For the molecule `NC[C@H]1O[C@H](O[C@H]2[C@H](O[C@@H]3O[C@H](CO)[C@@H](O)[C@H]3O)C(O)[C@H](N)C[C@@H]2N)[C@H](N)[C@@H](O)[C@@H]1O` (stereo partly specified), the activity change, negative = cytotoxicity in the assay on JEG-3 is -0.299% [at 11.6 µM]; in the assay on OV90, 0.648% [at 11.6 µM]; with PA-1 it was 6.06% [at 11.6 µM]; with SKOV3, -1.1% [at 11.6 µM]; in the assay on Tov-21-G, 9.27% [at 11.6 µM]; in the assay with Tov112D, 13.5% [at 11.6 µM]. For the same molecule, the activity, negative = cell killing in assay [1] (setting [9]) was -5.37%; in [1] (setting [10]), 0.454%. The Potency result in the assay on astro was “inactive”.
Consider `CC(C)n1nc(-c2cc3cc(O)ccc3[nH]2)c2c(N)ncnc21`, for which, in the assay on JEG-3, the Potency entry was “inactive”. The Potency was 5.01 µM (active) and 2.82 µM (active) in the assay on OV90; 4.47 µM (active) with PA-1; 1 µM (active) and 631 nM (active) in the assay on SKOV3; 11.2 µM (active) and 4.47 µM (active) with Tov-21-G; 7.94 µM (active) with Tov112D; 3.52 µM (active) in [4].
With `CCOC(=O)c1cccc(N)c1`, the Potency result with JEG-3, in the assay on OV90, in the assay with PA-1, in the assay with SKOV3, in the assay with Tov-21-G and in the assay with Tov112D was “inactive” in each case. Besides, the Potency entry in the assay with astro is “inactive”. Also, the activity, negative = cell killing was -17.6% in [1] (setting [5]), 2.11% in [1] (setting [6]) and -0.117% in [1] (setting [7]).
On to `Oc1ccc(Cl)c2cccnc12`, for which the Potency entry in the assay on JEG-3, in the assay on OV90, in the assay with PA-1, in the assay with SKOV3, in the assay with Tov-21-G and with Tov112D was “inactive” in each case. Further, the Potency entry in the assay on astro is “inactive”. Besides, in assay [1] (setting [7]), the activity, negative = cell killing was -0.921%.
Consider `CC(C)=CCC1C(=O)N(c2ccccc2)N(c2ccccc2)C1=O`, for which the Potency result in the assay on JEG-3, with OV90, in the assay on PA-1, in the assay on SKOV3, in the assay with Tov-21-G and with Tov112D was “inactive” in each case. In the assay on astro, the Potency entry was “inactive”. Also, the activity, negative = cell killing in [1] (setting [7]) was 3.79%.
With `CC(C)(C)NC(=O)[C@@H]1CN(Cc2cccnc2)CCN1C[C@@H](O)C[C@@H](Cc1ccccc1)C(=O)N[C@H]1c2ccccc2C[C@H]1O`, the Potency result in the assay on JEG-3, with OV90, in the assay with PA-1, in the assay with Tov-21-G and with Tov112D was “inactive” each time.
As for `CCN(CC)C(=O)N1CCN(C)CC1`, the Potency result with JEG-3, in the assay with OV90, with PA-1, in the assay on SKOV3, in the assay with Tov-21-G and in the assay on Tov112D was “inactive” throughout. For the same molecule, the Potency result in the assay on astro was “inactive”. The activity, negative = cell killing in assay [1] (setting [9]) was -9.76%; in assay [1] (setting [10]), -28.5%; in assay [1] (at 21.3 µM (top of the series), tumour line A) it was -8.09%.
Take `CC/C(=C(/CC)c1ccc(O)cc1)c1ccc(O)cc1`: the Potency entry with JEG-3, in the assay with OV90, in the assay on PA-1, in the assay with SKOV3, with Tov-21-G and in the assay on Tov112D was “inactive” throughout. In addition, the activity, negative = cell killing is -24.8% in [1] (setting [5]) and -3.33% in [1] (setting [7]). The Potency in assay [1] (tumour line A) was 14.1 µM (active). The max response in [2] is 1.62% and -5.34%.
As for `CC(CCc1ccccc1)NCC(O)c1ccc(O)c(C(N)=O)c1` (stereo unspecified), the Potency entry with JEG-3, in the assay with OV90, in the assay on PA-1, in the assay with SKOV3, in the assay with Tov112D and in the assay with astro was “inactive” each time. Besides, the activity, negative = cell killing in assay [1] (setting [5]) is -24.2%; in [1] (setting [6]), -11.2%; in assay [1] (setting [7]) it was -24%.
For `Oc1ccc(O)cc1`, the Potency result in the assay on JEG-3, in the assay on OV90, in the assay on PA-1, in the assay on SKOV3, with Tov-21-G and with Tov112D was “inactive” in each case. Besides, in [1] (setting [7]), the activity, negative = cell killing is -0.769%. The max response in [2] was -4.09%. The outcome in assay [3] was inactive.
